37 compounds from PubChem BioAssay (Tox21) can be followed below.

Experiment [1] can be described thus: qHTS assay to identify small molecule antagonists of the peroxisome proliferator-activated receptor delta (PPARd) signaling pathway - cell viability counter screen (AID 743213). Further: nearly all actives have a fitted effect of over 50% in size. Further: potency means the concentration at half of the fitted maximal effect. The procedure, abridged:
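Same-well viability: cells pre-incubated 5 h, dosed with compound plus 300 nM L165041, kept 17 h at 37 C, FRET substrate 2 h RT, then CellTiter-Glo 30 min RT and luminescence.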
(In general: In qHTS, concentration-response curves come from the screen itself.)

A short description of experiment [2]: qHTS assay to identify small molecule agonists of the farnesoid-X-receptor (FXR) signaling pathway - cell viability counter screen (AID 743218). Further: nearly all actives have a fitted effect of over 45% in size. Further: potency means the concentration at half of the fitted maximal effect. The procedure, abridged: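 Same-well cytotoxicity check on FXR-UAS-bla HEK 293T cells: 5 h attachment, 16 h compound at 37 C, CellTiter-Glo luminescence read at room temperature after 30 min.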
Experiment [3] deals with Vitamin D3 receptor (Homo sapiens) (UniProt P11473). As to the kind of experiment: qHTS assay to identify small molecule agonists of the vitamin D receptor (VDR) signaling pathway (AID 743222; calls by dose curve). The procedure, abridged:
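Using LiveBLAzer B/G FRET detection, agonism was scored in VDR-bla cells exposed overnight (16 h, 37C) to DMSO-dissolved compounds; substrate incubation was 2 h at room temperature.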

Experiment [4] shares this target. Briefly: qHTS assay to identify small molecule antagonists of the vitamin D receptor (VDR) signaling pathway (AID 743223; active means well fitted inhibition curve with a large enough effect in the signal ratio in the repeat runs, not every such curve was filed as active; the % refers to the signal ratio). A digest of the protocol:
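Antagonist mode: compound added to VDR-bla cells alongside agonist 1alpha,25-dihydroxyvitamin D3 (3 nM final), incubation 16 h at 37C. Read-out is LiveBLAzer FRET fluorescence, 2 h at room temperature.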

The target in experiment [5] is Bile acid receptor (Homo sapiens) (UniProt Q96RI1). As to the kind of experiment: qHTS assay to identify small molecule agonists of the farnesoid-X-receptor (FXR) signaling pathway (AID 743220; active means well fitted activation curve with a large enough effect in the signal ratio in the repeat runs, not every such curve was filed as active; the % refers to the signal ratio). A digest of the protocol:
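FXR-UAS-bla HEK 293T cells carrying a UAS-driven beta-lactamase reporter were plated for 5 h at 37C/5% CO2, then exposed to DMSO-dissolved Tox21 10K compounds for 16 h at 37C. A LiveBLAzer B/G FRET substrate was loaded for 2 h at room temperature before fluorescence reading.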

Experiment [6] is described as follows: qHTS assay to identify small molecule agonists of the vitamin D receptor (VDR) signaling pathway - cell viability counter screen (AID 743224). Further: series mostly up to about 63 µM; nearly all actives have a fitted effect of over 50% in size. The procedure, abridged:
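Counter screen for cytotoxicity: VDR-bla cells at 2,000 cells/well, 16 h compound exposure, then CellTiter-Glo luminescence after the beta-lactamase measurement.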

Experiment [7] in a line: qHTS assay to identify small molecule antagonists of the farnesoid-X-receptor (FXR) signaling pathway - cell viability counter screen (AID 743221; active means well fitted cell-killing curve with a large enough effect in the repeat runs, not every such curve was filed as active; further: nearly all actives have a fitted effect of over 50% in size; further: potency means the concentration at half of the fitted maximal effect). The procedure, abridged: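 Cytotoxicity counter screen run in the FXR-bla reporter wells: HEK 293T cells exposed to compound with 50 uM (final) chenodeoxycholic acid for 16 h, 37 C, then viability measured by CellTiter-Glo luminescence after 30 min, room temperature.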

For experiment [8], the target named is Bile acid receptor (Homo sapiens) (UniProt Q96RI1). As to the kind of experiment: qHTS assay to identify small molecule antagonists of the farnesoid-X-receptor (FXR) signaling pathway (AID 743217; active means well fitted inhibition curve with a large enough effect in the signal ratio in the repeat runs, not every such curve was filed as active; the % refers to the signal ratio). A digest of the protocol: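 Quantitative HTS, beta-lactamase reporter format: FXR-UAS-bla HEK 293T cells co-treated 16 h at 37 °C with compounds and 50 uM final chenodeoxycholic acid, then read by B/G FRET fluorescence.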
Chain of Bile acid receptor (Homo sapiens) (Q96RI1 whole entry, looked up): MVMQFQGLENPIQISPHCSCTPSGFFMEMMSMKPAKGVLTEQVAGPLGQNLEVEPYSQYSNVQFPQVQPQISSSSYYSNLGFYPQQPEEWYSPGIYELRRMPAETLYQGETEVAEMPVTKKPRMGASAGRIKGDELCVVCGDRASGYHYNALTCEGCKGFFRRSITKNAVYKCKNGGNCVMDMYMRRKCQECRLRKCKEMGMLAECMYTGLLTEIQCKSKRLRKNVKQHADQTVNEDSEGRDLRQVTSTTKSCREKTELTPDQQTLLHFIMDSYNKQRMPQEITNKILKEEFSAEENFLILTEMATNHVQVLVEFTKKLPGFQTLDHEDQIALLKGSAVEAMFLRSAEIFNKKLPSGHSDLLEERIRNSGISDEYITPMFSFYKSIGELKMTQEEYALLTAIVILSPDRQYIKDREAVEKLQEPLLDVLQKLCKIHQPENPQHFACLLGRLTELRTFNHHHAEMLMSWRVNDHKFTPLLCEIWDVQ

Results filed as inconclusive are left out. A number with no mark means an inactive call. Calls of active or inactive are those of the source. Unless noted, the call rests on the fitted dose curve; in most records, active means well fitted curve in the direction sought with a large enough effect in the repeat runs; inconclusive means weak or mixed curves; inactive means no such curve, though single readings can be large; an effect the other way counts as inactive or inconclusive.

Chain of Vitamin D3 receptor (Homo sapiens) (P11473 whole entry, looked up): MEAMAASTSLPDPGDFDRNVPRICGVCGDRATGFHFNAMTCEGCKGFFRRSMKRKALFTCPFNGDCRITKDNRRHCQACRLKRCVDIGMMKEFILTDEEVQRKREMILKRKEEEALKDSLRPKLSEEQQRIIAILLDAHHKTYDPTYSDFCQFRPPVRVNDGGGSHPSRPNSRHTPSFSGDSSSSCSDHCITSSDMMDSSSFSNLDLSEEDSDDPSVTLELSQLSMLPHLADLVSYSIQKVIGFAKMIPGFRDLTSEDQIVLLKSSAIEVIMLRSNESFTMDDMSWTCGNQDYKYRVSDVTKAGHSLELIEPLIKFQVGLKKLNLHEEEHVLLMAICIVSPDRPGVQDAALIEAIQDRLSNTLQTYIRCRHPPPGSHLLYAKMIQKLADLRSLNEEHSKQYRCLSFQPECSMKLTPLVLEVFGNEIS

On to `CCCC1CCOC(C)S1` (configuration not stated), for which the Potency in experiment [1] is 4.9 µM (active). Also, the Potency result in experiment [2] was “inactive”. In addition, the outcome in experiment [3] and in experiment [4] was inactive.

On to `C=CC(=O)NC(C)(C)C`, for which the Potency result in experiment [1] is “inactive”. The call in experiment [5], in experiment [3], in experiment [4] and in experiment [6] was inactive.

In the case of `COc1ccc(C(=O)Nc2ccccc2)cc1[N+](=O)[O-]`, the Potency entry in experiment [2] and in experiment [7] was “inactive” in each case. The outcome in experiment [5] and in experiment [6] was inactive.

As to `CC1=C(C)C(=O)C(CCCCC#CCCCC#CCO)=C(C)C1=O`, the Potency result in experiment [1], in experiment [2] and in experiment [7] was “inactive” each time. Further, the compound was called inactive in experiment [6].

`CCCCCCC/C=C/C=O`: the Potency entry in experiment [1], in experiment [2] and in experiment [7] was “inactive” each time. In addition, the result in experiment [4] was inactive.

As for `NCCOCCOCCN`, the Potency result in experiment [1] is “inactive”. Further, the Potency in experiment [2] was 6.92 µM (active); in experiment [7], 19.5 µM (active). Also, the result in experiment [3] and in experiment [6] was inactive.

Regarding `O=C(O)c1cccnc1Nc1cccc(C(F)(F)F)c1`, the call in experiment [8], in experiment [5], in experiment [3] and in experiment [6] was inactive. In addition, in experiment [2], the Potency result was “inactive”.

With `CC(=O)OCC(=O)[C@@]1(O)CC[C@H]2[C@@H]3CCC4=CC(=O)C=C[C@]4(C)[C@@]3(F)[C@@H](O)C[C@@]21C`, the Potency result in experiment [1], in experiment [2] and in experiment [7] was “inactive” each time. Besides, in experiment [6], the compound was classed as inactive.

As to `CCCCCCCCCCCCSCCOCCO`, the result in experiment [8] and in experiment [5] was inactive. In addition, the Potency entry in experiment [2] and in experiment [7] was “inactive” each time.

As for `O=C(O)c1cccc(C(=O)O)c1C(=O)O`, the Potency entry in experiment [2] and in experiment [7] was “inactive” each time. The compound was classed as inactive in experiment [3] and in experiment [6].

Take `C=CC(=O)OCCCCCCCCCC`: the Potency result in experiment [1], in experiment [2] and in experiment [7] was “inactive” throughout. Further, the compound was called inactive in experiment [4] and in experiment [6].

Turning to `O=C1CCCN1CCO`, the Potency entry in experiment [1] is “inactive”. Besides, in experiment [3], the outcome was inactive.

As for `CC(=O)Nc1ccn(C2COC(COC(=O)c3ccccc3)O2)c(=O)n1` (configuration not stated), the Potency result in experiment [1] and in experiment [7] was “inactive” each time. In addition, the call in experiment [3] and in experiment [6] was inactive.

Take `C=C[Si](OCC)(OCC)OCC`: the Potency entry in experiment [1], in experiment [2] and in experiment [7] was “inactive” throughout. Moreover, the call in experiment [3], in experiment [4] and in experiment [6] was inactive.

`CCN(CCCCOC(=O)c1ccc(OC)c(OC)c1)C(C)Cc1ccc(OC)cc1` (configuration not stated): the Potency entry in experiment [7] is “inactive”. Further, the call in experiment [4] and in experiment [6] was inactive.

For `Cc1c(Nc2ncccc2C(=O)O)cccc1C(F)(F)F`, the call in experiment [6] was inactive.

Take `CCOC(C)OCC`: the Potency result in experiment [1], in experiment [2] and in experiment [7] was “inactive” in each case. Further, the call in experiment [3], in experiment [4] and in experiment [6] was inactive.

In the case of `CC(C)CCCCCOC(=O)CS`, the Potency entry in experiment [1], in experiment [2] and in experiment [7] was “inactive” throughout. In addition, the compound was classed as inactive in experiment [6].

For the compound `O=c1c2ccccc2oc2ccccc12`, the Potency entry in experiment [7] is “inactive”. Besides, the result in experiment [3] and in experiment [6] was inactive.

On to `Nc1ccccc1Nc1ccccc1`, for which the Potency result in experiment [1], in experiment [2] and in experiment [7] was “inactive” in each case. Further, the compound was classed as inactive in experiment [6].

In the case of `O=C(N[C@@H](Cc1ccccc1)[C@@H](O)C(=O)N1C[C@@H](O)[C@@H](O)C1)c1cc2cc(Cl)ccc2[nH]1`, the Potency entry in experiment [2] and in experiment [7] was “inactive” throughout. Further, in experiment [4], the call was inactive.

Take `Cc1c(N=C=O)cccc1N=C=O`: the Potency result in experiment [1] and in experiment [2] was “inactive” each time. Also, the result in experiment [4] and in experiment [6] was inactive.

As for `C[C@H](N)C(=O)N[C@@H](C)C(=O)NC1[C@H]2CN(c3nc4c(cc3F)c(=O)c(C(=O)O)cn4-c3ccc(F)cc3F)C[C@@H]12` (some centres not stated), the Potency entry in experiment [2] and in experiment [7] was “inactive” throughout. Also, the call in experiment [4] and in experiment [6] was inactive.

Turning to `CCCCOC(=O)CC#N`, the Potency in experiment [1] was 57.6 µM (active). In experiment [2], the Potency result was “inactive”. Further, the outcome in experiment [3] and in experiment [6] was inactive.

As for `C[C@]12CCC(=O)C=C1[C@@H]1C[C@@H]1[C@H]1[C@@H]3[C@@H]4C[C@@H]4[C@@]4(CCC(=O)O4)[C@@]3(C)CC[C@@H]12`, the Potency entry in experiment [1], in experiment [2] and in experiment [7] was “inactive” throughout. The call in experiment [4] and in experiment [6] was inactive.

With `Cc1cccc(C)c1NC(=O)CN1CCCC1`, the Potency result in experiment [1], in experiment [2] and in experiment [7] was “inactive” in each case. Moreover, the compound was called inactive in experiment [6].

With `CCc1ccc2c(c1)C(=O)c1ccccc1C2=O`, the Potency result in experiment [1] and in experiment [7] was “inactive” each time. Also, the compound was classed as inactive in experiment [3] and in experiment [6].

Turning to `CC(=O)c1ccc(Cl)c(Cl)c1Cl`, the Potency entry in experiment [1], in experiment [2] and in experiment [7] was “inactive” throughout. Moreover, the result in experiment [3] and in experiment [4] was inactive.

With `COc1ccnc2c1CCCCC2S(=O)c1nc2ccccc2[nH]1` (configuration not stated), the Potency result in experiment [1], in experiment [2] and in experiment [7] was “inactive” each time. The compound was classed as inactive in experiment [4] and in experiment [6].

Take `CC/C=C\CCO`: the Potency entry in experiment [1] and in experiment [7] was “inactive” in each case. For the same compound, the result in experiment [5], in experiment [3] and in experiment [6] was inactive.

Take `CO[C@@H]1[C@@H](O[C@@H]2O[C@H](C)[C@@H](O[C@H]3C[C@@](C)(O)[C@@H](O)[C@H](C)O3)[C@H](N(C)C)[C@H]2O)[C@@H](CC=O)C[C@@H](C)[C@@H](O[C@@H]2CC[C@H](N(C)C)[C@@H](C)O2)/C=C/C=C/C[C@@H](C)OC(=O)C[C@H]1OC(C)=O`: in experiment [7], the Potency entry is “inactive”. For the same compound, the compound was classed as inactive in experiment [3] and in experiment [6].

With `O=C(O)c1cc(C(=O)O)cc([N+](=O)[O-])c1`, the Potency result in experiment [1], in experiment [2] and in experiment [7] was “inactive” throughout. In experiment [6], the compound was classed as inactive.

Consider `CC(O)CN` (configuration not stated), for which the Potency result in experiment [1], in experiment [2] and in experiment [7] was “inactive” each time. Also, the outcome in experiment [3] and in experiment [4] was inactive.

`Cc1ccc(NC(=O)c2ccc(CN3CCN(C)CC3)cc2)cc1Nc1nccc(-c2cccnc2)n1`: the Potency result in experiment [2] and in experiment [7] was “inactive” throughout.

As for `CC(=O)Oc1cccc2c1C(=O)c1c(OC(C)=O)cc(C(=O)O)cc1C2=O`, the Potency entry in experiment [1] and in experiment [7] was “inactive” in each case. In experiment [6], the compound was called inactive.

As to `CCOC(=O)CC(O)(CC(=O)OCC)C(=O)OCC`, the Potency result in experiment [1], in experiment [2] and in experiment [7] was “inactive” in each case. Also, the result in experiment [3] and in experiment [4] was inactive.

Regarding `CC(C)C[C@H](NC(=O)[C@H](Cc1ccccc1)NC(=O)c1cnccn1)B(O)O`, the Potency in experiment [7] is 0.298 µM (active).
